# From the supplement of paper PMC11732987, “Enantioselective OTUD7B fragment discovery through chemoproteomics screening and high-throughput optimisation” (Communications Chemistry, 2025)
# Values without a mark were called inactive.
# Tests used:
# Test in all cases: log2 ratio of Biotin-Ahx-Ub-VS probe labelling (fragment/DMSO); higher = less target engagement (more negative = stronger competition), active = hit call of the paper (q ≤ 0.05, log2 ratio ≤ -1)
# Conditions in all cases: compound concentration: 200 uM; treatment time: 3 h
# OTUD6B = biological target: T1, OTUD6B (UniProt Q8N6M0)
# T1 sequence (whole entry): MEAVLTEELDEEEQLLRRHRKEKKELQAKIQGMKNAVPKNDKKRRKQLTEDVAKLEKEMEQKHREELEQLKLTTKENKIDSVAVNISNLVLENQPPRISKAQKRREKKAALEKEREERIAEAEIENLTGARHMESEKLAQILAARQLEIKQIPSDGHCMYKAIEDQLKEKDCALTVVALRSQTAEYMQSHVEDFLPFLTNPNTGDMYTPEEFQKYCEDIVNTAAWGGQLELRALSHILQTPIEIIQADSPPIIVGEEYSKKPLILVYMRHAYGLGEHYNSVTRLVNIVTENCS
# Method in brief: (§1)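 The table lists average log2 ratios of fragment over vehicle, from an unpaired t-test on global-median-normalised Spectronaut label-free quantities. Proteins with ≥2 unique peptides were used. Samples were HEK293T lysate (495 µg) treated in triplicate with fragment at 200 µM or vehicle for 3 h, then with Biotin-Ahx-Ub-VS (0.5 µM final) for 1 h, with labelled DUBs NeutrAvidin-enriched and run by diaPASEF LC-MS/MS.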
# OTUD7B = biological target: T2, OTUD7B (UniProt Q6GQQ9)
# T2 sequence (whole entry): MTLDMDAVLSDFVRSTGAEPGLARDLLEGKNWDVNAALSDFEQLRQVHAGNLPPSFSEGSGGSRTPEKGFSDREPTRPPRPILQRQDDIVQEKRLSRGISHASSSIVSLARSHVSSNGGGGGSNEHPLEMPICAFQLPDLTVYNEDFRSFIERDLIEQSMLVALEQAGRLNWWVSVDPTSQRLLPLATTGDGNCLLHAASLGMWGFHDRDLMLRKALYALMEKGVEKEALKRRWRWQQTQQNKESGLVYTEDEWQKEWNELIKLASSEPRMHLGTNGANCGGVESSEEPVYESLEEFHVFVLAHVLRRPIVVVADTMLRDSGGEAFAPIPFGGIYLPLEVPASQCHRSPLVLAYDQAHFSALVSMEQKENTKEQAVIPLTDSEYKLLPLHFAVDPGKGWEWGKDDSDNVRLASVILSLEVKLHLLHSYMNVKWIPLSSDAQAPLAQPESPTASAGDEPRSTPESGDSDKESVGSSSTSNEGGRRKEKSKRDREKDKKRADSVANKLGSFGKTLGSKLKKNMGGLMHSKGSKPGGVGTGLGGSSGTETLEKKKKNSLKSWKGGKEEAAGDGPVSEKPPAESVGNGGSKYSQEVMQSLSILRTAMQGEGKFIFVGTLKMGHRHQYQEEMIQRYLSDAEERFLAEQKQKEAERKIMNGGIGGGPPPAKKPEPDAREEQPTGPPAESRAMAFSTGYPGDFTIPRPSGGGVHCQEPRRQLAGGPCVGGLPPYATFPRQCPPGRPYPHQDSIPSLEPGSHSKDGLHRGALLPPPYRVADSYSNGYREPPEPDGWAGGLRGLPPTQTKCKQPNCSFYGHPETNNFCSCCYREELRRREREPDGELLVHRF
# Method in brief: as §1
# PRPF8 = PRPF8 (UniProt Q6P2Q9)
# Method in brief: as §1
# PSMD7 = biological target: T3, PSMD7 (UniProt P51665)
# T3 sequence (whole entry): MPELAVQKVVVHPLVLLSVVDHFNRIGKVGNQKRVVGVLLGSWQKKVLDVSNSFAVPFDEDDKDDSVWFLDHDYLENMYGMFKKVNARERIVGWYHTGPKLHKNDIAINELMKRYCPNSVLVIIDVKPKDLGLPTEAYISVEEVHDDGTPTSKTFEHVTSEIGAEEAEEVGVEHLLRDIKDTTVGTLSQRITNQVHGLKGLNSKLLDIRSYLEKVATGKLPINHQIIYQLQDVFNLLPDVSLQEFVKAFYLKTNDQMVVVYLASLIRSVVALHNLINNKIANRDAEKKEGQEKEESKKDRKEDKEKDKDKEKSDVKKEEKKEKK
# Method in brief: as §1
# UCHL1 = UCHL1 (UniProt P09936)
# Method in brief: as §1
# UCHL3 = biological target: T4, UCHL3 (UniProt P15374)
# T4 sequence (whole entry): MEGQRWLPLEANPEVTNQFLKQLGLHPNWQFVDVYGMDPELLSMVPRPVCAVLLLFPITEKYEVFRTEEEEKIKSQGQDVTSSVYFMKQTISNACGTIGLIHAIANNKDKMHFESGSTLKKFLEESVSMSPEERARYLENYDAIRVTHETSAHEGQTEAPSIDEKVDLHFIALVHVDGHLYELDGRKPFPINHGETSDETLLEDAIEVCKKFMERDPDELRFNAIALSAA
# Method in brief: as §1
# UCHL5 = biological target: T5, UCHL5 (UniProt Q9Y5K5)
# T5 sequence (whole entry): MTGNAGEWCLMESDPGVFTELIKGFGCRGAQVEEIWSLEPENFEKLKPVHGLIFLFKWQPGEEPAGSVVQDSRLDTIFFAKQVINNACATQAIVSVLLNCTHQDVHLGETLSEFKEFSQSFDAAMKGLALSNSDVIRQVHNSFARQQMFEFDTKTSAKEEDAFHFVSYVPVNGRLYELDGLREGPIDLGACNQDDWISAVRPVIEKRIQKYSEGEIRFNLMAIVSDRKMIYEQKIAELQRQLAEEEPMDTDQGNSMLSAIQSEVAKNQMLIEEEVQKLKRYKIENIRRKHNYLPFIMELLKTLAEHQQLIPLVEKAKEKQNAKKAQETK
# Method in brief: as §1
# USP10 = USP10 (UniProt Q14694)
# Method in brief: as §1
# USP15 = biological target: T6, USP15 (UniProt Q9Y4E8)
# T6 sequence (whole entry): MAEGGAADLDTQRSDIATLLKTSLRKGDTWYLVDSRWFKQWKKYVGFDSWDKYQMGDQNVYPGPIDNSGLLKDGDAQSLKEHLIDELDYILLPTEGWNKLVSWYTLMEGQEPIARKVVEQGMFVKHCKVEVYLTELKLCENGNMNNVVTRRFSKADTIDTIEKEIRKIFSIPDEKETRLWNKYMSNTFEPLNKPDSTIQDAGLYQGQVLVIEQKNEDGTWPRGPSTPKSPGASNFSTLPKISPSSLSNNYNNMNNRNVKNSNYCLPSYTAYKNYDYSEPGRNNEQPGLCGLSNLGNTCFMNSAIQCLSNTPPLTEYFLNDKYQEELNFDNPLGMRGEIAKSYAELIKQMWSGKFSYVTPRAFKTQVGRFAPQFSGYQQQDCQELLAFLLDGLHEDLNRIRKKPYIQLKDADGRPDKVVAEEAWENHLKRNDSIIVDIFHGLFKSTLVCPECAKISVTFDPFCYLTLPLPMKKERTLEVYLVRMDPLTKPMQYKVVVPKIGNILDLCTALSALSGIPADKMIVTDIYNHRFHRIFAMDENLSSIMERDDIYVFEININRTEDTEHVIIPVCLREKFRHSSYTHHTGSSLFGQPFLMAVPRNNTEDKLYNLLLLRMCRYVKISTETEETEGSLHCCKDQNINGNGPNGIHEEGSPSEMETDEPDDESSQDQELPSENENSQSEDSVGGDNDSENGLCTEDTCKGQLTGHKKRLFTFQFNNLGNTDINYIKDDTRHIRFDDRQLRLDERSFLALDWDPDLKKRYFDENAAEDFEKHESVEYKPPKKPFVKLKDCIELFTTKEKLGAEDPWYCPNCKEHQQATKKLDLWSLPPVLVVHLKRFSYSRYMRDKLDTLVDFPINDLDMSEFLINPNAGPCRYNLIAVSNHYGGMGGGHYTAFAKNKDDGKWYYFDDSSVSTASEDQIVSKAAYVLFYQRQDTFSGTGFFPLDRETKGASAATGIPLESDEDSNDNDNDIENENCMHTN
# Method in brief: as §1
# USP16 = USP16 (UniProt Q9Y5T5)
# Method in brief: as §1
# Sequence of UCHL1 (P09936 whole entry, looked up): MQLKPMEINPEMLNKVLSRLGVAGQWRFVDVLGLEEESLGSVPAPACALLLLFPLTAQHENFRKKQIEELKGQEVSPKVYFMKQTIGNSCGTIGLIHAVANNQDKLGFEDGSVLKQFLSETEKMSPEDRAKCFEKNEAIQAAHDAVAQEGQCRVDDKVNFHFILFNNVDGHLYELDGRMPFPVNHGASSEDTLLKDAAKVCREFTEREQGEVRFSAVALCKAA
# Sequence of USP10 (Q14694 whole entry): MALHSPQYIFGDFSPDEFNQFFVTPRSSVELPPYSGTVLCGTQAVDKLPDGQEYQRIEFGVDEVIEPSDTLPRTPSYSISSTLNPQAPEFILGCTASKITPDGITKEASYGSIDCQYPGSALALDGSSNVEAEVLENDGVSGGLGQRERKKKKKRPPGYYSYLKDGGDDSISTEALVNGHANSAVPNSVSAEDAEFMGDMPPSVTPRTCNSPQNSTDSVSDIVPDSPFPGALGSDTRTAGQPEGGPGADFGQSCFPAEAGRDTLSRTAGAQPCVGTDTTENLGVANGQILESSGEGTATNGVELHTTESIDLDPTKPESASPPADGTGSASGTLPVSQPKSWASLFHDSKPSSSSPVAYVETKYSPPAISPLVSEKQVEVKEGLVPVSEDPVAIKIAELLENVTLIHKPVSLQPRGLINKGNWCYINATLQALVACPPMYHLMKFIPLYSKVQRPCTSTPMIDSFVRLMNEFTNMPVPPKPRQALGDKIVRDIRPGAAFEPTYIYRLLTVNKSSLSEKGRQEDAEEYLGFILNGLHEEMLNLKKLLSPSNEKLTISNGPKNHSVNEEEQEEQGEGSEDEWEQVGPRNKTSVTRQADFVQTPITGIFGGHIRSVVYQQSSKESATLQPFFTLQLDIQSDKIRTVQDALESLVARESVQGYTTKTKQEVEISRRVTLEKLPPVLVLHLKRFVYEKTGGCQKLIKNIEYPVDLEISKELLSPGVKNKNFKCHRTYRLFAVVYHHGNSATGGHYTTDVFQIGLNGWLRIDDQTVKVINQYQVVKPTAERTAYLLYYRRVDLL
# Sequence of USP16 (Q9Y5T5 whole entry, looked up): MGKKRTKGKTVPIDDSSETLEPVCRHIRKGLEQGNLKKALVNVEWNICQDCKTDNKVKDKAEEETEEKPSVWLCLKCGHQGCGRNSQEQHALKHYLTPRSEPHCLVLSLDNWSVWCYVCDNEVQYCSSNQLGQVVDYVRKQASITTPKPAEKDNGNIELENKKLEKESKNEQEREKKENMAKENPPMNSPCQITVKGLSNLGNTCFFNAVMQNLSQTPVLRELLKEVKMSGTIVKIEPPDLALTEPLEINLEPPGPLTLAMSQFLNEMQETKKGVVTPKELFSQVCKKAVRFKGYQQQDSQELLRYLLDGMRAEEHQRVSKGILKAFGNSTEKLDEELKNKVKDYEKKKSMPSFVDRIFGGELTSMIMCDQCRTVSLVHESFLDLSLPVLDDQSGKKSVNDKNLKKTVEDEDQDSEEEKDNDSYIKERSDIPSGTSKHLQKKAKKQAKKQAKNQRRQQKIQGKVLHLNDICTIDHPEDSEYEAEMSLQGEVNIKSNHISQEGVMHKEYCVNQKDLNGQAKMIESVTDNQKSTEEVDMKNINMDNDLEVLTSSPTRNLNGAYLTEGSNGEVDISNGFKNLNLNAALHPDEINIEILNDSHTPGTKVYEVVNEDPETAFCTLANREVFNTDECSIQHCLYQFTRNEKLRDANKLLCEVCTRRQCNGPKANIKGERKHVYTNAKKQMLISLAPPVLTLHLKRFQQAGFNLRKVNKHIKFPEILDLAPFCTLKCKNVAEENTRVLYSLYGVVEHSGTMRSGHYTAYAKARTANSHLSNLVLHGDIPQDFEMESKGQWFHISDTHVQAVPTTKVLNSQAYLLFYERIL
smiles,measurement,setting,value
CN(C)C(=O)c1ccc(NC(=O)CCl)cc1,log2 ratio of Biotin-Ahx-Ub-VS probe labelling,OTUD6B,-0.253
same,log2 ratio of Biotin-Ahx-Ub-VS probe labelling,OTUD7B,-0.664
same,log2 ratio of Biotin-Ahx-Ub-VS probe labelling,PRPF8,-0.106
same,log2 ratio of Biotin-Ahx-Ub-VS probe labelling,PSMD7,-0.259
same,log2 ratio of Biotin-Ahx-Ub-VS probe labelling,UCHL1,-1.46 (active)
same,log2 ratio of Biotin-Ahx-Ub-VS probe labelling,UCHL3,-0.282
same,log2 ratio of Biotin-Ahx-Ub-VS probe labelling,UCHL5,-0.194
same,log2 ratio of Biotin-Ahx-Ub-VS probe labelling,USP10,-0.0447
same,log2 ratio of Biotin-Ahx-Ub-VS probe labelling,USP15,0.0049
same,log2 ratio of Biotin-Ahx-Ub-VS probe labelling,USP16,-0.712
